An excerpt weighted towards active compounds, which were near 4.1% of everything screened.
Gli-Sufu block – Gli-Sufu pathway antagonists, primary screen, luciferase luminescence, Sufu-KO-LIGHT cells, uHTS | 340,000 compounds, 0.74% hits | inhibition, % at 5 µM | AID 588413, 2011 | Sufu-KO-LIGHT fibroblasts, Gli luciferase reporter luminescence;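 active means inhibition above about 55%, limit read from the data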;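 further: 0% = DMSO-treated cells and 100% = wells with medium but no cells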
Mdm2-MdmX inh – inhibitors of human Mdm2-MdmX association, primary screen, cell-based, luminescence, split luciferase, SaOS-2, uHTS. Protein Mdm4 (Homo sapiens) + E3 ubiquitin-protein ligase Mdm2 (Homo sapiens), …. SaOS-2 split-luciferase Mdm2/MdmX complementation. inhibition, % at 8 µM. 330,000 compounds, 3% hits. AID 485346, 2010;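 active means inhibition of at least 50% at 8 µM in the primary screen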
Target sequence (O15151 whole entry, looked up): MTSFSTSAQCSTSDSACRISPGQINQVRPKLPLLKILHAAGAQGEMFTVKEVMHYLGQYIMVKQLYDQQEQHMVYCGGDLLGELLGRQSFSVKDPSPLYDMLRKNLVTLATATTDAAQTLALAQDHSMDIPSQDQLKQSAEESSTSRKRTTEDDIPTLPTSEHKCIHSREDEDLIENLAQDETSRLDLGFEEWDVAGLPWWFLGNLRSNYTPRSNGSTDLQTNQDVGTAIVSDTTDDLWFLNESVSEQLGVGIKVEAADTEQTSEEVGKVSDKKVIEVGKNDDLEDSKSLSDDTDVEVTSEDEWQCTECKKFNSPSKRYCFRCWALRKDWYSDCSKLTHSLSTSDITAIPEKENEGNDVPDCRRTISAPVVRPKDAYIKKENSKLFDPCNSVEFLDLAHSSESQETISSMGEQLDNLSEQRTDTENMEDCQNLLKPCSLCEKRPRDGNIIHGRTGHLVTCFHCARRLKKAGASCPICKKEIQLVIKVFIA
Target sequence (Q00987 whole entry, looked up): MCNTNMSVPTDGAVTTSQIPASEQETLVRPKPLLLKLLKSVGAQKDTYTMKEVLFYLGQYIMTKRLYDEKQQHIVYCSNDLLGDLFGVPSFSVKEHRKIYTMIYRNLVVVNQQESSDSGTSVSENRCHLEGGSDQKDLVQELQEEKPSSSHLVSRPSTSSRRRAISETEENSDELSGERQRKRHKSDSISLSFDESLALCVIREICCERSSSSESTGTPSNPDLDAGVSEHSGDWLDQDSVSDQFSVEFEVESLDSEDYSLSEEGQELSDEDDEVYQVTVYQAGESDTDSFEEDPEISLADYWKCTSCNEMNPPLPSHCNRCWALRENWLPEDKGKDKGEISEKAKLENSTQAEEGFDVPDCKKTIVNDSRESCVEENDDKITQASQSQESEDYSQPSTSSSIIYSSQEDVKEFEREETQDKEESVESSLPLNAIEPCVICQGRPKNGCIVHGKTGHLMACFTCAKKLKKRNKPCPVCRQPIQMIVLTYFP
KLF5 inhibitor – KLF5 expression inhibitors, primary screen, DLD-1 cells, luminescence; DLD-1 KLF5 promoter-luciferase reporter; inhibition, % at 5 µM; 290,000 compounds, 0.23% hits;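 active means inhibition above a per-plate limit of that plate's mean compound inhibition plus 3 SD, cut at about 60% in these data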;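 further: 0% = DMSO wells and 100% = LY294002 at 200 µM; higher means less KLF5 promoter-driven luciferase light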
697 NFkB inh – inhibitors of PMA/ionomycin-induced NF-kB reporter, 697 cells, primary screen, B-cell NF-kB inhibitor project, cell-based, luminescence, uHTS | 330,000 compounds, 0.33% hits | inhibition, % at 4 µM | AID 435022, 2010 | 697 B-cell NF-kB luciferase reporter, 16 h; in the data active means inhibition above about 35%
aSyn UTR inh – MLPCN primary screen, SNCA 5' untranslated region. 300,000 compounds, 0.82% hits. alpha-synuclein 5'UTR reporter, inhibitor activity. inhibition, % (tested at 7.5 µM); in the data active means inhibition above about 60%; inconclusive means no clear call, values can overlap the other calls;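 further: H4 neuroglioblastoma cells stably carrying SNCA 5'UTR luciferase fusion; 0% = DMSO wells and 100% = positive control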
Jurkat NFkB inh – inhibitors of induced NF-kB luciferase reporter, primary screen, TCR NF-kB activation inhibitor project, cell-based, luminescence, uHTS; AID 435003, 2010; inhibition, % at 4 µM; Jurkat, PMA/ionomycin-induced NF-kB luciferase reporter; 330,000 compounds, 0.53% hits; in the data active means inhibition above about 50%
Mdm2 MdmX conf – Mdm2-MdmX complex disruptors, retested hits, confirmation, luminescence, single concentration. shares compounds with Mdm2-MdmX inh. Mdm2-MdmX binding, luminescent assay. inhibition, % at 8 µM. 10,000 compounds, 55% hits. AID 489028, 2010; in the data active means inhibition above about 40%
FLuc counter – full-length luciferase signal inhibition, confirmation, counter-screen for Mdm2/MdmX interaction inhibitor project, cell-based, single concentration, SaOS-2; shares compounds with Mdm2-MdmX inh; AID 504607, 2011; 6,200 compounds, 77% hits; SaOS-2 full-length luciferase counterscreen, luminescence; inhibition, % at 8 µM;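 active means mean inhibition at 8 µM reaching about 37%, which flags the compound as non-specific, limit read from the data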;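 further: p53-null SaOS-2 cells with luciferase driven by a doxycycline-inducible promoter; compound on cells about two nights before reading with doxycycline added after day one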
Numbers without * were called inactive; ? = inconclusive; · = not tested or not shown.

SMILES	Gli-Sufu block	Mdm2-MdmX inh	KLF5 inhibitor	697 NFkB inh	aSyn UTR inh	Jurkat NFkB inh	Mdm2 MdmX conf	others
COc1ccccc1[As](=O)(O)CC(O)COc1ccc(Cl)cc1Cl (stereo not given)	·	4.0	-24.4	5.8	-25.2	-15.4	·
O=C1NC(=O)N(Cc2ccco2)C(=O)/C1=C/C=C/c1ccco1	0.2	21.8	-18.4	9.9	-288.4	-2.5	·
CCOC(=O)C1(c2ccccc2)CCN(CCC(=O)Nc2ccc(C(=O)OC)cc2)CC1	4.1	17.0	·	-5.8	·	-8.4	·
CCCCCCCSc1cc(OC)c(CCN(C)C)cc1OC	11.3	73.9*	7.3	-4.7	?	11.1	28.6
C=CCn1c(O)c(C(C)=NCCC(c2ccccc2)c2ccccc2)c(=O)[nH]c1=O	16.0	20.5	-9.8	-4.7	-2.2	-14.0	·
O=c1c2ccccc2[se]n1-c1ccccc1	5.4	59.1*	-4.7	11.8	-23.6	-10.8	15.4
Cc1ccc2c(c1)C1CN(C)CCC1N2C(=O)CCCN1C(=O)c2cccc3cccc(c23)C1=O (stereo not given)	15.9	50.8*	-14.7	19.6	-18.3	1.5	22.6
CC1(C)CN=C(NCc2ccccc2Cl)S1	-23.3	1.5	-39.3	-21.5	-91.9	-9.1	·
COC(=O)C1=C(c2ccc(S(C)(=O)=O)cc2)C[C@@H]2CC[C@H]1N2C(=O)NCc1ccc(C(F)(F)F)cc1	4.9	21.7	·	23.9	-5.1	8.5	·
Cc1ccc2c(c1)C1CN(C)CCC1N2C(=O)c1cn(-c2ccccc2)nc1-c1ccccc1 (stereo not given)	23.9	72.9*	-28.7	7.0	3.4	4.4	36.1	FLuc counter=75.9*
Cc1nn(CCC#N)c2c1P(=S)(N1CCCC1)OC(c1ccc(F)cc1)=N2 (stereo not given)	6.9	-5.3	-29.2	10.3	28.2	15.6	·
O=C1NC(=O)C(=Cc2ccc(-c3ccc(Cl)cc3)o2)C(=O)N1	-8.5	52.7*	-4.6	-33.8	-20.5	4.9	6.2
CCCCCn1c(=O)c(C(=O)Nc2cc(C)ccn2)c(O)c2ccccc21	-17.9	10.4	7.5	-37.2	24.6	9.1	·
O=[N+]([O-])c1ccc(N2CCCC2)c2ncccc12	3.1	17.1	0.5	-1.8	31.9	17.3	·
CCCCn1c(=O)c(C(=O)Nc2ccccc2S(N)(=O)=O)c(O)c2ccccc21	-1.9	51.9*	-15.4	-15.4	-41.2	-9.8	48.2*	FLuc counter=39.5*
CCOc1cc(C2C(C#N)=C(N)Oc3c2c(=O)oc2ccccc32)ccc1OC(=O)c1cccs1 (stereo not given)	-0.1	23.4	-20.9	-5.5	-7.0	-1.9	·
CCCCn1c(=O)c(C(=O)NCc2ccncc2)c(O)c2ccccc21	12.7	50.6*	7.5	1.0	25.8	4.7	19.6
CNC(=O)Nc1ccc(C(=O)N/N=C\C23CC[C@@H](O)CC2(O)CC[C@@H]2[C@@H]3CCC3(C)C(C4=CC(=O)OC4)CCC23O)cc1 (stereo not given in full)	9.2	4.7	-17.9	-17.1	19.1	-16.6	·
CNCC(O)c1cc(OCc2ccccc2)c(OCc2ccccc2)cc1F (stereo not given)	23.5	81.7*	·	13.6	-43.7	10.3	7.7
COC(=O)c1cn(C(=O)c2cccc3ccccc23)c2ccccc12	0.8	64.3*	-10.1	-49.4	25.4	7.4	55.6*	FLuc counter=53.4*
CCOC(=O)C1(c2ccccc2)CCN(CCC(=O)Nc2cccc(Br)c2)CC1	37.3	54.2*	·	-28.5	·	-12.7	39.4	FLuc counter=76.6*
[O-]c1ccccc1-[n+]1c(-c2ccccc2)cc(-c2ccccc2)cc1-c1ccccc1	15.9	89.6*	·	-41.7	?	12.5	71.1*	FLuc counter=22.4
Fc1cccc(C2NCCc3[nH]cnc32)c1 (stereo not given)	7.3	8.2	1.0	-0.9	-17.9	18.7	·
CCCOC(=O)c1ccc(-[n+]2c(-c3ccccc3)cc(-c3ccccc3)cc2-c2ccccc2)cc1	48.5	89.2*	·	-43.3	-6.8	15.5	86.8*	FLuc counter=17.5
O=C(CCc1nc(-c2ccccc2F)no1)N1CCC2(CC1)OCCO2	-1.2	19.7	-23.9	0.6	10.7	-10.8	·
SMILES	Gli-Sufu block	Mdm2-MdmX inh	KLF5 inhibitor	697 NFkB inh	aSyn UTR inh	Jurkat NFkB inh	Mdm2 MdmX conf	others
Cc1ccc2c(c1)[C@@H]1CN(C)CC[C@@H]1N2C(=O)Nc1cccc(C(F)(F)F)c1	-0.7	51.8*	-15.5	22.6	14.2	15.3	19.8
Cc1cc(OCC(=O)NC(Cc2ccc(Cl)cc2)C(=O)O)c2c3c(c(=O)oc2c1)CCC3 (stereo not given)	2.5	-2.6	4.0	18.8	8.5	8.7	·
Cc1ccccc1-[n+]1c(-c2ccccc2)cc(-c2ccccc2)cc1-c1ccccc1	76.7*	87.6*	·	-11.5	47.0	15.9	87.7*	FLuc counter=19.3
COc1cccc(-n2c(O)c(C=NCCN3CCOCC3)c(=O)[nH]c2=O)c1	-11.4	-1.0	-4.6	-7.7	-0.7	-0.7	·
CCOP(=O)(OCC)C(NC(=O)c1ccccc1C)C(Cl)(Cl)Cl (stereo not given)	-4.6	-14.1	-4.6	-2.7	11.1	25.2	·
COc1ccc(-c2cc(-c3ccccc3)[n+](C)c(-c3ccccc3)c2)cc1	43.6	54.9*	31.7	-7.8	33.9	41.9	36.4	FLuc counter=52.3*
CCOC(=O)N1CCN(C(C)C(=O)c2c[nH]c3ccccc23)CC1 (stereo not given)	-0.9	-39.2	4.2	-25.7	21.3	-4.7	·
CCCCn1c(O)c(C(CC)=NCc2ccc3c(c2)OCO3)c(=O)[nH]c1=O	12.3	-19.2	16.5	-9.8	34.1	9.4	·
COc1cc(CC(=O)N2C[C@H]3C[C@@H](C2)c2cccc(=O)n2C3)cc(OC)c1OC	-20.8	9.8	·	20.1	·	11.9	·
COC(=O)C1=C(c2cccc(OC)c2OC)C[C@@H]2CC[C@H]1N2C(=O)NCC1CC1	5.4	3.2	·	-6.6	2.8	0.6	·
Cc1cc(C)cc(N2C(=O)NC(=O)/C(=C/c3cccn3-c3ccc(Cl)cc3)C2=O)c1	4.0	66.0*	-12.6	17.8	-27.2	19.8	17.3
C=CCn1c(O)c(C(CC)=NCc2ccc3c(c2)OCO3)c(=O)[nH]c1=O	-6.9	55.0*	-6.7	31.8	14.8	-6.3	5.3
Cc1ccc2c(c1)C1CN(C)CCC1N2C(=O)Nc1cccc(C(F)(F)F)c1 (stereo not given)	6.6	55.0*	-4.4	26.0	4.4	18.0	36.8	FLuc counter=65.2*

Compound activity as filed in PubChem BioAssay.
